Results filed as inconclusive are left out. Where a call stands in place of a potency, no number is given. The source made the active and inactive calls. Calls come from the whole dose curve; as a rule, active = well fitted inhibition curve with a large enough effect; inconclusive = small, poorly fitted or top-dose-only effect; inactive = no such curve, though single readings can be large or run the other way.
Experiment: Acumen qHTS Assay for Inhibitors of the mTORC1 Signaling Pathway in WT MEF Cells: Hit Validation; note: nearly all actives have a fitted effect of over 60% in size
Conditions: Acumen imaging; series mostly up to 37.3 µM
In short: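 Read-out is immunofluorescent phospho-rpS6 (Ser235/236) normalised to PI-stained cell number, reported as % active cells using a 7.5 nM rapamycin threshold. Cells: WT or Tsc2-/-, p53-/- MEFs, compound-exposed 24 h at 37C; PI count also tracks viability.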
Potency is the fitted concentration of half-maximal effect.

Structure (SMILES)	Potency
COC(=O)c1c(C)oc2ccc(N(C(=O)c3ccncc3)S(=O)(=O)c3ccc(OC)cc3)cc12	4.14 µM (active)
CCc1ccc(S(=O)(=O)c2c(C(=O)c3ccc(C)c(C)c3)cnc3ccccc23)cc1	inactive
CC1C(=O)Nc2ccc(S(=O)(=O)Nc3ccccc3Br)cc2NC1=O (stereo not drawn)	inactive
Cc1ccc(C)c(S(=O)(=O)NCC(c2ccco2)S(=O)(=O)c2ccc(F)cc2)c1 (stereo not drawn)	inactive
COc1ccccc1CNC(=O)CCCn1c(=O)c2cccn2c2ccccc21	inactive
O=C(NCC1CCN(Cc2cccc(Cl)c2)CC1)Nc1ccc(F)c(Cl)c1	inactive
COc1cccc(-n2c(-c3ccc(C)cc3)cc3c2CC(C)(C)CC3=O)c1	inactive
COc1ccc(-c2nc(C)c(CCNC(=O)c3ccccc3Br)s2)cc1OC	inactive
CCOC(=O)CSc1nc2cc3c(cc2c(=O)n1CCCCCC(=O)NCc1ccc2c(c1)OCO2)OCO3	inactive
COCCCNC(=O)c1ccc(CSc2nc3cccnc3n2Cc2ccc(OC)cc2)cc1	inactive
Cc1ccc(CN2C(=O)C(=O)c3cc(Br)cc(C)c32)cc1	inactive
Cc1ccc(NC(=O)CSc2ccc(-c3ccccn3)nn2)cc1F	inactive
Cc1c(C2=CCN(S(=O)(=O)c3ccc(Br)cc3)CC2)c2ccccc2n1CC(=O)N1CCCC1	inactive
Cc1ccc(NC(=O)Nc2cccs2)c(C)c1	inactive
CCOC(=O)Cn1c(=O)c2c(nc(N3CCOCC3)n2Cc2ccccc2)n(C)c1=O	4.14 µM (active)
CCOc1ccc(-n2c(C)nc3c(cnn3-c3ccc(C)cc3)c2=O)cc1	inactive
CC1=C(C(=O)OC2CCCC2)C(c2ccccc2Cl)CC(=O)N1 (stereo not drawn)	inactive
CCc1ccc(OCC(=O)Nc2ccc3oc(-c4ccc(OC)cc4)nc3c2)cc1	inactive
CCc1nn(CC(=O)NCc2ccccc2Cl)c(=O)c2cccn12	inactive
COc1ccc(NC(=O)c2ccco2)cc1NC(=O)COc1ccccc1Cl	inactive
Cc1ccc(C)c(N2CCN(CCCNC(=O)c3nnc(Cc4ccc(F)cc4Cl)o3)CC2)c1	inactive
CCCC1=Nc2cc(C(=O)NC3CCCC3)ccc2Sc2ccc(C)cc21	0.736 µM (active)

Structure (SMILES)	Potency
Cc1ccccc1NC(=O)c1sc2nc3c(cc2c1N)CCCC3	inactive
Cc1ccc(NC(=O)c2ccc(CN3CCN(C)CC3)cc2)cc1Nc1nccc(-c2cccnc2)n1	inactive
COc1cccc(C(=O)Nc2ccc(-c3cc(C(F)(F)F)nn3-c3ccccc3)cc2)c1	inactive
O=C(/C=C/c1ccco1)Nc1ccc(Cl)c(-c2nc3cc(Cl)ccc3o2)c1	inactive
COc1ccc(Cl)cc1NC(=O)CSc1nc(-c2ccco2)cc(C(F)(F)F)n1	inactive
O=S(=O)(NCC(c1ccco1)S(=O)(=O)c1cccs1)c1ccc(Cl)cc1 (stereo not drawn)	inactive
CCCCS(=O)(=O)c1nc(-c2ccc(Br)cc2)cc(-c2ccccc2)c1C#N	5.21 µM (active)
CCc1ccc(-c2nc(CSCC(=O)NCc3ccc(C)cc3)c(C)o2)cc1	inactive
Cc1c(C(=O)OCc2ccccc2)[nH]c2c1C(=O)CC(c1ccc(Cl)cc1)C2 (stereo not drawn)	13.1 µM (active)
Cc1cccc(NC(=O)c2c(NC(=O)C(F)(F)F)sc3c2CCCCC3)c1	inactive
CCc1ccc(NC(=O)Cn2c(=O)n(-c3ccc(OC)cc3)c(=O)c3ccc(C(=O)NCc4ccc(C)cc4)cc32)cc1	10.4 µM (active)
Cc1ccc(C)c(NC(=O)c2nc(S(=O)(=O)Cc3ccc(F)cc3)ncc2Cl)c1	2.33 µM (active)
Cc1ccccc1CS(=O)(=O)c1ncc(Cl)c(C(=O)Nc2nnc(C(C)C)s2)n1	11.7 µM (active)
CC(C)OCCCn1c(=O)c2ccccc2n2c(-c3ccc(F)cc3)nnc12	inactive
Nc1nc(Nc2ccccc2F)sc1C(=O)c1ccc(Cl)cc1	inactive
O=C(Cn1c(=O)c2ccccc2n(CC(=O)Nc2ccc(Cl)cc2)c1=O)NCCc1ccccc1	14.7 µM (active)
CC(C)S(=O)(=O)c1oc(-c2ccc(F)cc2)nc1S(=O)(=O)c1ccc(F)cc1	0.521 µM (active)
CCOC(=O)c1cnc2ccc(OCC)cc2c1NCCc1ccc(OC)c(OC)c1	inactive
COc1ccc(N2CC(c3nc(-c4cc(OC)c(OC)c(OC)c4)no3)CC2=O)cc1Cl (stereo not drawn)	inactive
COc1cc(OC)c(NS(=O)(=O)c2ccc3c(c2)CCCN3C(C)=O)cc1Cl	inactive
COc1cc(C)ccc1OCCn1c(-c2ccc(Cl)cc2)nc2ccccc2c1=O	inactive

— PubChem BioAssay AID651789 (National Center for Advancing Translational Sciences (NCATS), 2012)
